# HEK293 cAMP cs: counter-screen for TSHR agonists: cAMP increase in parental HEK293 | parental HEK293 CNG cAMP sensor, membrane potential fluorescence | AID 938 | 73,000 compounds, 2.5% hits | Potency, µM (series often up to 57.1 µM), for the others: at the top dose activation, usual class: activators; also: % of control where 0% means no effect; nearly all actives have a fitted effect of over 55% in size
#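 Parental HEK 293 cells stably expressing a cAMP-gated CNG channel were loaded with membrane potential dye containing 100 uM RO 20-1724 for 60 min. Compound added for 30 min; depolarization read as fluorescence intensity at 590 nm.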
# TSHR agonist: TSH receptor (human) agonism; P16473; Potency, µM (series often up to 57.1 µM), without a hit: at the top dose activation, hits mostly activators; 73,000 compounds, 0.48% hits; HEK293-CNG-TSHR cells (CNG channel as cAMP sensor), membrane potential dye, cAMP; active = well fitted activation curve with a large enough effect in the main read-out, with a control signal flat, not every such curve was filed as active; inconclusive = small, poorly fitted or top-dose-only effect, or a change in a side signal; inactive = no such curve, though single readings can be large or run the other way; % of control where 0% means no effect;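 also: the control signal comes from parental cells without the receptor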
# Target sequence (P16473 whole entry, looked up): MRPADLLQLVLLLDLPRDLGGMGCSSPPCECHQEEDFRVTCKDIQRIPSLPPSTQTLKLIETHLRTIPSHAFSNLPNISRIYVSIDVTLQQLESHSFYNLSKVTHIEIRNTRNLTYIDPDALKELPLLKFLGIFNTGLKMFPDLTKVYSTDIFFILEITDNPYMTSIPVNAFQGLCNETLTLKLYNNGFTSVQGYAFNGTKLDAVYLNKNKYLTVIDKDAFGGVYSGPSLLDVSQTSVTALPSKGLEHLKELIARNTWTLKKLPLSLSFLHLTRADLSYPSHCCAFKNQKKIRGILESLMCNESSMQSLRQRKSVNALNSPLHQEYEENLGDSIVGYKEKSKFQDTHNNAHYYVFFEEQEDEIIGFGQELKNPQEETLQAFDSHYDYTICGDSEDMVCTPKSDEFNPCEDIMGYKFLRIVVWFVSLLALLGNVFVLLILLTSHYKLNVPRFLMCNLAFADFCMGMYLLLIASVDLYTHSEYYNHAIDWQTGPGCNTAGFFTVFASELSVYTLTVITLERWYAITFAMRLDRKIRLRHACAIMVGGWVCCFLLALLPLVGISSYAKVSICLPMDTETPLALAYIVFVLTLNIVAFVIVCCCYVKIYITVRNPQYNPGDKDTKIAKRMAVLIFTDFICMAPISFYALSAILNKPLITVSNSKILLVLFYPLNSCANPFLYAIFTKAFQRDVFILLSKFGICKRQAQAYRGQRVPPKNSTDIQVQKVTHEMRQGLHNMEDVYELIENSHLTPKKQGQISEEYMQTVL
#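 HEK 293 cells stably expressing TSHR and a cAMP-gated CNG channel; parental CNG-only cells as counterscreen. Cells preloaded 60 min with membrane potential dye plus 100 uM RO 20-1724, then compound 30 min; fluorescence read at 590 nm.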
# Imprint erasure: induces erasure of genomic imprints in mouse ES cells; mouse ES Peg3-LacZ reporter, beta-gal luminescence, 40 h; Potency, µM (highest dose often 60.7 µM), for the others: top-dose activity change, positive = activation, hits mostly activators; 110,000 compounds, 0.02% hits; AID 1948
#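 Gelatin-coated wells received 300 freshly trypsinized female ES cells with a Peg3LacZ-Neo reporter on the maternal allele, then incubated 40 hours at 37C. BetaGlo was added for 5 minutes at room temperature before a single luminescence read.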
# An asterisk follows results filed as active; ? = inconclusive; · = not tested or not shown; [ ] = remark or other dose. The full list was thinned out, with hits kept by preference. Unless noted, calls follow the shape of the dose curve; as a rule, active = well fitted activation curve with a large enough effect; inconclusive = small, poorly fitted or top-dose-only effect; inactive = no such curve, though single readings can be large or run the other way. Potency is read from the fitted curve at half-maximal effect.
SMILES,HEK293 cAMP cs,TSHR agonist,Imprint erasure
Nc1ccccc1O.O.O=C(O)[C@H]1[O][Sb][O][C@H]1C(=O)O,-7%[11.4 µM],0%[11.4 µM],0.32µM*
c1ccc(N2CC3(CCNCC3)C2)cc1,10µM*,?,·
CCN1C[C@@]2(COC)[C@H](O)C[C@H](OC)[C@@]34[C@@H]5C[C@@]6(O)[C@H](OC(=O)c7ccccc7)[C@H]5[C@@](OC(C)=O)([C@H]([C@@H](OC)[C@H]23)[C@H]14)[C@H](O)[C@@H]6OC,4%,1%,·
CC[C@@H]1[C@@H]2Cc3ccc(O)cc3[C@@]1(CC)CCN2C,4%[11.4 µM],16%[11.4 µM],4%[10.9 µM]
CCCCOC(=O)COc1cc(C)cc2oc(=O)c3c(c12)CCC3,9%,1%,5%
c1ccc(N2CC3(CCNCC3)C2)nc1,6%,-3%,·
CNc1ccc2oc(C[C@@H]3O[C@@]4(CC[C@H]3C)O[C@@H]([C@@H](C)C(=O)c3ccc[nH]3)[C@@H](C)C[C@H]4C)nc2c1C(=O)O,12%,16%,·
COC(=O)[C@H](N)CCCN=C(N)N[N+](=O)[O-],11%,7%,·
Nc1nc2c(ncn2[C@@H]2O[C@H](CO)[C@@H](O)[C@@H]2O)c(=[SH+])[nH]1.O=[N+]([O-])c1ccc(O)[c]([Hg])c1,·,·,8%[10.9 µM]
Cc1noc(C)c1C(=O)N1CCC2(CCCN(CC(C)C)C2)CC1,16µM*,?,·
O=C(O)[C@H]1[C@H](C(=O)O)[C@H]2CC[C@@H]1O2,5%,-77%,·
OC[C@H]1CCCN2CCCC[C@@H]12,-2%,-1%,·
N#Cc1ccccc1Cn1cc(C(=O)C2CC2)c2ccccc21,?,?,-25%
O=C(O)[C@@H]1C[C@H]1[C@@H](NP(=O)(c1ccccc1)c1ccccc1)c1ccccc1,3%,3%,-11%
Cc1[nH]nc2c1C1(CCC3(CC1)OCCO3)C(C#N)=C(N)O2,1%,10µM*,-3%
CCCN[C@@H]1CCc2c(OC)cccc2[C@@H]1C,28%,27%,-5%
CNC(=O)[C@H]1C[C@@H]1[C@H](NP(=O)(c1ccccc1)c1ccccc1)c1ccccc1,16µM*,?,1%
CC(C)[C@@]1(NC(=O)[C@@H]2C[C@H]3c4cccc5[nH]cc(c45)C[C@@H]3N(C)C2)O[C@@]2(O)[C@H]3CCCN3C(=O)[C@@H](Cc3ccccc3)N2C1=O,-30%,-31%,·
CC[C@@]12CCCN3CC[C@@]4(c5ccc(OC)c(O)c5N(C(C)=O)[C@H]4CC1)[C@H]32,5%,4%,·
COC(=O)[C@@H]1C[C@H]1[C@@H](NP(=O)(c1ccccc1)c1ccccc1)c1ccccc1,13µM*,?,-11%
Cc1ccc2ccccc2c1C,·,·,-3%
C=C[C@@H]1C[C@@]1(C)[C@@H](NP(=O)(c1ccccc1)c1ccccc1)c1ccccc1,5µM*,?,-9%
C/C=C(\C)C(=O)O[C@@H]1C(C)=C2[C@H]([C@@H]1OC(=O)CCCCCCC)[C@@](C)(OC(C)=O)C[C@@H](OC(=O)CCC)[C@@]1(O)[C@H]2OC(=O)[C@]1(C)O,13%,·,·
O=[N+]([O-])c1ccc(O[C@H]2O[C@@H](CO)[C@@H](O)[C@@H](O)[C@@H]2F)c([N+](=O)[O-])c1,13%,13%,·
COc1ccc(C2=NCC(=O)N(CC(=O)NCc3ccco3)c3sc4c(c32)CCCC4)cc1,19%,16µM*,-17%
SMILES,HEK293 cAMP cs,TSHR agonist,Imprint erasure
CN(C)C1(c2nnnn2-c2ccc(Cl)cc2)CCCCC1,26%,148%,-19%
COC(=O)[C@H]1C[C@@H]1[C@H](NP(=O)(c1ccccc1)c1ccccc1)c1ccccc1,0.5µM*,?,-8%
O=CN1C[C@H]2C[C@@H](C1)c1cccc(=O)n1C2,-4%,-1%,·
Cc1ccc(S(=O)ON2CCC(C(=O)O)(c3ccccc3)CC2)cc1 (configuration not stated),-1%[11.4 µM],-1%[11.4 µM],0%[10.9 µM]
CCNC(=O)[C@H]1O[C@@H](n2cnc3c(N)ncnc32)[C@H](O)[C@H]1O,·,·,-8%
COC(=O)[C@]1(C)C[C@H]1[C@H](NP(=O)(c1ccccc1)c1ccccc1)c1ccccc1,?,?,-13%
CSC([N-]/N=C/c1cccc(C)n1)=[S]=[Cu].CS[C@H]([S-])[N-]/N=C/c1cccc(C)n1,-2%[11.4 µM],-7%[11.4 µM],·
O=S(=O)(NCCO)c1cc[c]([Sb](=[O])([OH])[OH])cc1,-7%[11.4 µM],5%[11.4 µM],·
COC(=O)C(c1ccccc1)C1CCCCN1 (configuration not stated),?,?,3%
c1cc(N2CCCC3(CCNCC3)C2)ccn1,2.5µM*,?,·
CCNC(=O)C1OC(n2cnc3c(N)ncnc32)C(O)C1O (configuration not stated),0.63µM*,?,·
N#CC(C#N)=NNc1ccc(OC(F)(F)F)cc1,0.63µM*,?,-66%
CC(C)(O)[C@H]1[C@H]2OC(=O)[C@@H]1[C@]1(O)C[C@H]3O[C@]34C(=O)O[C@H]2[C@]14C (tested in a mixture with another compound),5%,9%,·
COC(=O)[C@@H]1C[C@@H]1[C@@H](NP(=O)(c1ccccc1)c1ccccc1)c1ccccc1,10µM*,?,·
Cc1cccc(C2=NCC(=O)N(CC(=O)NCc3ccco3)c3sc4c(c32)CCCC4)c1,?,?,-13%
Cc1noc(C)c1C(=O)N1CCC2(CC1)OCCO2,2%,2%,26%
C[C@@H]1Cc2cc3c(cc2C(c2ccc(N)cc2)=NN1)OCO3,11%,-4%,·
CCCCOC(=O)c1ccccc1C(=O)OCc1ccccc1,16µM*,?,8%
COc1ccc(C[C@@H]2NC[C@H](O)[C@H]2OC(C)=O)cc1,1%,0%,·
c1cnc(N2CCCC3(CCNCC3)C2)nc1,9%,2%,·
COC(=O)C1C(OC(=O)c2ccccc2)CC2CCC1N2C (configuration not stated),·,·,-9%
N#Cc1cc2c(nc1SCC(=O)Nc1ccc(OC(F)(F)F)cc1)C1CCN2CC1,·,·,-8%[10.9 µM]
Nc1ccccc1C(=O)O,0%,1%,1%
CCCCCCCCOC(=O)c1ccccc1C(=O)OCCCCCCCC,13%,-2%,3%
O=C(Cn1cc(C(=O)c2ccccc2F)c2ccccc21)NCc1ccco1,7%,16%,-2%
SMILES,HEK293 cAMP cs,TSHR agonist,Imprint erasure
N#Cc1ccccc1Cn1cc(C(=O)c2ccco2)c2ccccc21,16µM*,?,-21%
CCCN(CCC)[C@@H]1CCc2c(OC)cccc2[C@@H]1C,32µM*,?,-12%
CN[C@H]1[C@H]2[C@H]3CCN2C[C@@H]1O3,0%,5%,·
N[C@H](CCl)C(=O)O,12%,3%,·
C=CCOC(=O)COc1cc(C)cc2oc(=O)c3c(c12)CCC3,5µM*,?,3%
CC(C)CC(N(C)C)C1(c2ccc(Cl)cc2)CCC1 (configuration not stated),25µM*,?,-14%
CCC(=O)c1cn(Cc2ccccc2C#N)c2ccccc12,20µM*,?,-12%
C[N+]1(C)CCO[C@@](O)(c2ccc(-c3ccc([C@]4(O)C[N+](C)(C)CCO4)cc3)cc2)C1,2%,1%,·
O=C1OC(=O)c2c(Cl)c(Cl)c(Cl)c(Cl)c21,40µM*,?,0%

# Bioassay records: PubChem BioAssay, National Center for Advancing Translational Sciences (NCATS)
